Results taken from PubChem BioAssay AID624167 (Sanford-Burnham Center for Chemical Genomics, 2012).

Assay: inhibition of PEG-3 promoter-driven reporter – cell-based, HeLa, luciferase, CREF/GAPDH counter-screen panel, dose response (AID 624167)
Conditions: CREF/GAPDH counter-screens; run 2, dose range 1, at 100 µM (top of the series)
`Cc1cc(Br)ccc1NC(=O)CNC(=O)Cn1ncc(Cl)c(Cl)c1=O` showed an inhibition of 98.9%. With `Cc1cccc(OCC(=O)NCC(=O)N/N=C/c2cc(Br)cc(Br)c2O)c1` the inhibition was 74.4%. Compound `CCc1ccn2cc(-c3ccc4c(c3)OCO4)nc2c1` has an inhibition of 97.5%. Work on `Cc1cc(C)c2sc(NNC(=O)c3ccc(S(=O)(=O)N4CCc5ccccc5C4)cc3)nc2c1` yielded an inhibition of 62%. Compound `CCCC(=O)NC(c1ccc(N(C)C)cc1)c1ccc2cccnc2c1O` (stereo not drawn) has an inhibition of 27.1%. Work on `O=[N+]([O-])c1ccc(S(=O)(=O)c2ccccc2)nc1` yielded an inhibition of 94.5%. For `Cc1ccc(-n2c(N)c(C(=O)Nc3c(C)n(C)n(-c4ccccc4)c3=O)c3nc4ccccc4nc32)cc1`, the inhibition was 81.3%. With `Cc1ccc(C)c(S(=O)(=O)N2CCN(c3ncnc4sccc34)CC2)c1` the inhibition was 61.2%. For `COc1ccc(N(C(=O)CCl)C(C(=O)NC2CCCCC2)c2cccnc2)cc1` (stereo not drawn), the inhibition was 82.8%. Work on `NS(=O)(=O)c1ccc(CCNc2nn3c(-c4ccc(F)c(Cl)c4)cnc3s2)cc1` yielded an inhibition of 75.5%. In the case of `O=c1cnnc(N/N=C/c2ccccn2)[nH]1`, the inhibition is reported as 9.22%. `CC1=CC2C(C(O)CC3(C)C2CC(C)C32OCOC23COCO3)C2(C)C/C(=C\O)C(=O)C=C12` (stereo not drawn) showed an inhibition of 100%. In the case of `COc1cccc(OC)c1C(=O)Nc1cc(C)nn1-c1nc2ccccc2[nH]1`, the inhibition is reported as 54.4%. In the case of `CC(=O)c1ccc(-c2cnc3c(NC=O)cc(-c4ccccc4Oc4ccccc4)cn23)cc1`, the inhibition is reported as 40%. In the case of `CS(=O)(=O)Nc1cccc(NC(=O)C2Cc3c(-c4cccc(F)c4)ccnc3O2)c1` (stereo not drawn), the inhibition is reported as 73.6%. `Nc1nonc1-n1nnc(C(=O)N/N=C/c2cc(Br)ccc2O)c1CNc1ccccc1` showed an inhibition of 66.5%. In the case of `CS(=O)(=O)c1ccc(-c2cn3cc(C(=O)O)ccc3n2)cc1`, the inhibition is reported as 78.3%. `COc1cccc2c1C(=O)c1c(O)c3c(c(O)c1C2=O)CC(O)(C(C)=NNC(=O)c1ccc(Cl)c(Cl)c1)CC3OC1CC(N)C(O)C(C)O1` (stereo not drawn) showed an inhibition of 99.4%. With `Cc1ccc(/C=C2\SC(=S)N(CCCC(=O)Nc3ccccn3)C2=O)cc1` the inhibition was 76.5%. Work on `CCCC(=O)NC(c1ccccc1)c1ccc2cccnc2c1O` (stereo not drawn) yielded an inhibition of 39.4%. In the case of `O=C(N/N=C\c1c(O)ccc2ccccc12)c1ccc(Cn2cccn2)o1`, the inhibition is reported as 34.2%. `COc1ccc2c(c1)c(=Cc1ccc(N(C)C)cc1)c1cc(-c3ccccc3)[n+](C)n12` showed an inhibition of 99.9%. With `CCOC(=O)c1c(SCCN2CCCCC2)n(-c2ccccc2)c(=S)n(-c2ccccc2)c1=O` the inhibition was 98%. `O=C(O)c1ccc(N/N=C/c2ccc3c(c2)OCO3)cc1` gave an inhibition of 97.7%. Work on `CCCCC(=O)NC(c1ccccc1OC)c1ccc2cccnc2c1O` (stereo not drawn) yielded an inhibition of 50.9%. `OCCCNc1nccc(-c2cc(Nc3cccc(Cl)c3)ncn2)n1` showed an inhibition of 51.4%. For `CC(/C=C/c1ccccc1)=N/NC(=O)c1cc([N+](=O)[O-])cc([N+](=O)[O-])c1`, the inhibition was 12.6%. Work on `CC(=O)c1cccc(-c2ccnc3c2CC(C(=O)Nc2cccc(NS(C)(=O)=O)c2)O3)c1` (stereo not drawn) yielded an inhibition of 52%. Compound `Oc1[nH]c2ccc(Br)cc2c1N=NC(=S)N1CCOCC1` has an inhibition of 63.5%. Work on `O=C(CCSc1nc2ccccc2s1)N/N=C/c1c(O)ccc2ccccc12` yielded an inhibition of 0.467%. For `CC(C)(C)c1ccc(Oc2ccc(N)cc2)cc1`, the inhibition was 95.6%. `N=c1n(CC(=O)c2ccc([N+](=O)[O-])cc2)c2ccccc2n1Cc1ccc(Cl)cc1` showed an inhibition of 90.8%. Work on `COc1ccc(NC(=O)c2cc(-c3ccccn3)nc3ccccc23)cc1S(=O)(=O)N(C)C` yielded an inhibition of 60.4%.
